From PubChem
KDM5B inhibitor – blocks human KDM5B histone demethylase activity; Potency, µM (titrated, usually from 57.7 µM), usual class: inhibitors; hit rate 2.6% among 220,000; Q9UGL1; AID 1347165; KDM5B demethylase, FDH-coupled NADH fluorescence (FDH is formaldehyde dehydrogenase); also: nearly all actives have a fitted effect of over 70% in size
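Compound dilutions met 200 nM (final) KDM5BΔAP for 10 min at room temperature before substrate addition. The substrate mix held 12.5 µM H3K4me3 with cofactors 25 µM α-ketoglutarate and 50 µM Fe²⁺. NADH signal gain over 30 min defined activity.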
IP6K1 inh – inhibitors of human IP6K1. IP6K1 kinase, ADP-Glo luminescence, 2 h; hits give low values. activity change, % (series mostly up to about 58 µM). hit rate 0.81% among 140,000. AID 1645851. Q92551; in the data active = activity change below about -25%
Target sequence (Q92551 whole entry, looked up): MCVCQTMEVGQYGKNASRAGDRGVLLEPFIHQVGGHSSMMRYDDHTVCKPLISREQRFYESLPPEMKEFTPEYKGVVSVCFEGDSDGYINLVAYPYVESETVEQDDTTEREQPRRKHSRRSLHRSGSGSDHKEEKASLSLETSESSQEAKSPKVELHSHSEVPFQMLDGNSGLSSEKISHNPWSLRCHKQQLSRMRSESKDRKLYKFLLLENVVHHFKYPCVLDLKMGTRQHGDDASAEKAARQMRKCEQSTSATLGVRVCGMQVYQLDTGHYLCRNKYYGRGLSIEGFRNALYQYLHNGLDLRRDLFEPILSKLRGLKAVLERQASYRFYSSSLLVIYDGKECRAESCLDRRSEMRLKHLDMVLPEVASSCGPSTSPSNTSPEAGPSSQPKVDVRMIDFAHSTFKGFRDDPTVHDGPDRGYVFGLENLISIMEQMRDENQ
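ADP-Glo luminescence measures ADP made by human IP6K1 during a 2 h RT reaction with ATP/IP6 (mix at 1.3 mM/130 uM); top library doses 57.5 and 19.1 uM final.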
SNCA expr inhib – SNCA gene expression inhibition. HEK-293 SNCA-luciferase knock-in, luminescence, 24 h. Potency, µM (series often up to 57.2 µM), usual class: inhibitors. hit rate 0.17% among 140,000. AID 1671194; also: nearly all actives have a fitted effect of over 45% in size
HEK293 viab – cell viability loss counter-screen; HEK-293-SNCA-luc viability, GF-AFC fluorescence, 24 h; Potency, µM (doses to about 57.1 µM), usual class: cytotoxic; hit rate 0.12% among 150,000; AID 1671193; also: nearly all actives have a fitted effect of over 30% in size
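HEK-293-SNCA-luc cells (1500/well) plated 24 h, then exposed 24 h to a dilution series; GF-AFC added 30 min at 37C, fluorescence 405/540 nm; normalised to medium-only and DMSO wells, Hill fit.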
Of the large screens only hits and unclear results are named; the others gave an inactive call; ! = repeats disagree. A selection: hits, their analogues and other compounds. The true share with any hit is near 2.8%. Unless noted, calls follow the shape of the dose curve; as a rule, active = well fitted curve in the direction sought with a large enough effect; inconclusive = small, poorly fitted or top-dose-only effect, or another doubt; inactive = no such curve, though single readings can be large; an effect the other way counts as inactive or inconclusive.

O=C1NCCCCCCN(Cc2ccncc2)[C@@H]2CN(Cc3ccncc3F)CC[C@H]12	KDM5B inhibitor 20µM
COc1cccc(-c2cc3c(=O)n(CCNC(=O)c4ccc5cc[nH]c5c4)ccn3n2)c1	KDM5B inhibitor 35µM
N[C@H]1CN(c2cncc(C(=O)N3CCCCC3)n2)C[C@@H]1C1CC1	KDM5B inhibitor 28.2µM
Cc1ccnc(NC(=O)C2CC(=O)N(c3n[nH]c4cccc(F)c34)C2)c1 (configuration not stated)	none
O=C(O)c1ccc(-c2nnc3ccc(NC(=O)C4CCC4)cn23)cc1	KDM5B inhibitor 32µM
O=C(NN=C(/C=C/c1ccccc1)/C=C/c1ccccc1)c1cccs1	none (no result: IP6K1 inh, SNCA expr inhib, HEK293 viab)
COc1ccc(-c2cc(N3CCC(NC(=O)c4ccc5cc[nH]c5c4)CC3)n[nH]2)cc1	KDM5B inhibitor 28µM
Cc1cc2c(-c3ccccc3C)nc(-c3c(C)noc3C)cc2[nH]1	KDM5B inhibitor 32µM
COc1ccc(CNC(=O)c2cc3c(N4CCSCC4)nc(C)cn3n2)cc1	KDM5B inhibitor inconclusive
CCCC1NC(=O)N(Cc2cc(F)cc3cccnc23)C1=O (configuration not stated)	none (no result: IP6K1 inh, SNCA expr inhib, HEK293 viab)
COC[C@@H]1CCCN1Cc1cn(-c2ccccc2)nc1-c1ccc(OC)cc1F	none
O=C(O)c1cc(I)cc(I)c1	none (no result: IP6K1 inh, SNCA expr inhib, HEK293 viab)
CCn1nccc1C(=O)N1CC(c2nc(CCOc3cccc(C)c3)no2)C1	SNCA expr inhib inconclusive
CC(C)Nc1ncnc2c1CN(C1CCCNC1)C(=O)CN2C (configuration not stated)	KDM5B inhibitor 63.1µM
CN(C)c1cccc(-c2nc(N3CCOCC3)cc3c2CN(Cc2cnn(C)c2)C3=O)c1	none
CCC(O)c1cc2n(n1)CCN(C(=O)c1ccc(-c3ccccc3)n1C)C2 (configuration not stated)	none
Cc1oc(-c2cccs2)nc1CN1CCCC(c2ccn[nH]2)C1 (configuration not stated)	KDM5B inhibitor 28µM
CC(CO)Nc1ncnc2c1CN(C1CCCNC1)C(=O)CN2C (configuration not stated)	KDM5B inhibitor inconclusive
CC(C)Cc1nc(C#N)c(N2CCN(c3cccc(Cl)c3)CC2)o1	none (no result: IP6K1 inh, SNCA expr inhib, HEK293 viab)
O=C(O)c1cnc(-c2cc(NCc3ccccn3)nc3[nH]ccc23)c(Cl)c1	KDM5B inhibitor inconclusive
N#Cc1cccc(NC(=O)c2ccc3c(c2)OCCCO3)c1	none (no result: IP6K1 inh, SNCA expr inhib, HEK293 viab)
CC(=O)N1CCCC(c2nnc3n2CCNC3)C1 (configuration not stated)	KDM5B inhibitor 79µM
O=C(NCc1cccnc1)c1nc(-c2cccc(F)c2)c2cnccn12	KDM5B inhibitor 22µM
Cc1cc(C)c(CNC(=O)c2cc(-c3ccccc3)cc3c2OCCN3C)c(=O)[nH]1	KDM5B inhibitor 32µM
CNC(=O)Nc1cccn2nc(-c3ccccc3)nc12	KDM5B inhibitor 25µM
O=C(c1cc[nH]c(=O)c1)N1C[C@@H](COCC2CC2)[C@H](c2ccccn2)C1	KDM5B inhibitor 28µM
O=C1COc2ccc(N3CCCC3)nc2CN1Cc1ccccc1	KDM5B inhibitor 35µM
CCc1noc(-c2cccn3c(CNC(=O)c4cccc(OC)c4)nnc23)n1	KDM5B inhibitor 22µM, SNCA expr inhib inconclusive
CCO[C@H]1C[C@@H](O)C12CCN(C(=O)c1cc3nc(C)cc(C)n3n1)CC2	KDM5B inhibitor 28µM
O=C1c2ccccc2C(=O)c2c(NCCc3ccc(O)cc3)ccc(NCCc3ccc(O)cc3)c21	SNCA expr inhib inconclusive, HEK293 viab 28µM (no result: KDM5B inhibitor, IP6K1 inh)
Cc1ccc(NC(=O)Nc2ccc(C)n(CC(=O)Nc3ccc(C)cc3C)c2=O)cc1	none
CCN(C(=O)CC1COc2ccc(C(=O)N(C)C)cc2N1C)C1CC1 (configuration not stated)	none
Cc1ccc(NC(=O)C2CC(=O)N(c3n[nH]c4cccc(F)c34)C2)nc1 (configuration not stated)	none
O=C(Nc1cc2cccc([N+](=O)[O-])c2oc1=O)c1ccc(F)cc1	none (no result: IP6K1 inh, SNCA expr inhib, HEK293 viab)
O=C1NC2(CCCN(Cc3ccc(F)cc3)C2)COc2ccccc21 (configuration not stated)	KDM5B inhibitor 25.1µM
O=C(NCc1cccnc1)c1nc(-c2ccc(F)cc2)c2cnccn12	KDM5B inhibitor 28µM
C=CCN(CC(N)=O)Cc1cccs1	none (no result: IP6K1 inh, SNCA expr inhib, HEK293 viab)
Cc1cccc(NC(=O)Nc2ccc(C)n(CC(=O)O)c2=O)c1	KDM5B inhibitor 20µM
Cc1cc2nc3n(c(=O)c2n1CC(=O)NCc1ccc(F)cc1)CCCC3	SNCA expr inhib inconclusive
O=c1cc(N2CCOCC2)oc2c(-c3ccccc3F)nccc12	KDM5B inhibitor inconclusive, HEK293 viab inconclusive
Cc1cccc2nnc(N3CCN(C(=O)c4ccco4)CC3)n12	KDM5B inhibitor 22.4µM, SNCA expr inhib inconclusive
COc1cccc(-c2cc(C3CCN(C(=O)Nc4ccc(F)cc4F)CC3)[nH]n2)c1	none
Cc1ccoc1-c1nc2ccncc2[nH]1	KDM5B inhibitor 32µM!
COCCn1c(=O)c(C(=O)NC2CC2)nc2cccnc21	none (no result: KDM5B inhibitor)
COc1ccc(NC(=O)C2CC(=O)N(c3n[nH]c4cccc(F)c34)C2)cc1 (configuration not stated)	KDM5B inhibitor 25.1µM
Cc1cccc2sc(N3CCN(C(=O)c4ccco4)CC3)nc12	none
CCc1ccc(NC(=O)Cn2nc(-c3ccc(C)c(S(=O)(=O)N4CCOCC4)c3)ccc2=O)cc1	none (no result: IP6K1 inh, SNCA expr inhib, HEK293 viab)
CCOC(=O)c1cnc2ccc(C)cc2c1Nc1ccc(C(C)=O)cc1	none (no result: IP6K1 inh, SNCA expr inhib, HEK293 viab)
COc1ccc2ccc(OC(=O)c3ccccc3)cc2c1	none (no result: IP6K1 inh, SNCA expr inhib, HEK293 viab)
COc1ccc(-c2ccnc(N[C@H]3CO[C@H]4[C@@H]3OC[C@H]4OCC(=O)N(C)C)n2)cc1	KDM5B inhibitor 35.5µM, HEK293 viab inconclusive
O=c1cc(N2CCOCC2)oc2c(NCc3cnccn3)nccc12	KDM5B inhibitor 35µM
CC(=O)N1CCCC1C(=O)N1CCC2(CC1)CC(=O)Nc1ccccc1O2 (configuration not stated)	none (no result: KDM5B inhibitor)
CN(Cc1ccccc1)C(=O)C1(C)COCc2cnc(Nc3ccccc3)nc21 (configuration not stated)	none
O=C(c1cncc(N2CCCC(CCc3cccc(F)c3)C2)n1)N1CCCCC1 (configuration not stated)	KDM5B inhibitor 25.1µM, SNCA expr inhib inconclusive, HEK293 viab inconclusive
Cc1c(-c2ccccc2)[nH]c2c(CNC(=O)c3ccc(=O)n(C)n3)cc(Cl)cc12	HEK293 viab inconclusive
CN1CCCC2(C1)CN(Cc1cccnc1)c1ccc(C(=O)NCC3CCCCC3)cc12 (configuration not stated)	SNCA expr inhib inconclusive
O=C(NCc1cccnc1)c1nc(-c2cccc(C(F)(F)F)c2)c2cnccn12	KDM5B inhibitor 28µM
CC(C)NC(=O)N1CCN(C(=O)NC2CCCCC2)[C@@H](C(=O)N[C@H](Cc2c[nH]c3ccccc23)C(N)=O)C1	none
O=C(CSc1nc2ccncc2[nH]1)Nc1ccccc1C(F)(F)F	none
C=CCNC(=O)N[C@H]1CO[C@H]2[C@@H]1OC[C@@H]2Nc1nccc(-c2ccc(OC)cc2)n1	KDM5B inhibitor 35.5µM, SNCA expr inhib inconclusive
COc1ccccc1-c1ncc2c(n1)OCCN(c1cccc(C(F)(F)F)c1)C2=O	KDM5B inhibitor 32µM, HEK293 viab inconclusive
CC(C)N1C[C@H](O)C[C@H]1c1nnc2n1CCN(C(=O)c1cnccn1)CC2	KDM5B inhibitor inconclusive
COC[C@@H]1CN(c2cnccn2)C[C@H]1C(=O)NCc1ccccc1OC	KDM5B inhibitor 22µM
O=C(COc1ncnc2c(Cl)cc(Cl)cc12)Nc1ccc(F)c(F)c1F	none (no result: IP6K1 inh, SNCA expr inhib, HEK293 viab)
O=C1c2ccccc2C(=O)c2c(Nc3ccc(CCO)cc3)ccc(O)c21	none (no result: IP6K1 inh, SNCA expr inhib, HEK293 viab)
